Data from the OligoGym collection.

molecular target: SLC29A3; assay: pooled miR-30 sensor sort-seq; sequence = guide strand; settings: shRNA
Further: reference of the scale not given here.

Question: For TTGCTTGCATCTCGCTGTCAGC, which sensor-assay potency score (higher = more potent) is on record?
Answer: -1.44

Question: For TTGACATGTTGTAAACAGGAAC, which sensor-assay potency score (higher = more potent) is on record?
Answer: -1.02

Question: Which sensor-assay potency score (higher = more potent) does the source give for TTTGTAATAACTCTAGGGCGAA here?
Answer: -1.16

molecular target: SLC2A14; assay: as above; settings: shRNA

Question: How did the sensor-assay potency score (higher = more potent) turn out when TCAGCATTTCAACTGACTCAGC was run?
Answer: -0.914

Question: For TTAACAAAGAGTCCGACGGAAA, which sensor-assay potency score (higher = more potent) is on record?
Answer: -1.6

Question: With TTTATGATCGTCTCAGGAGCAT as the sequence, how does the sensor-assay potency score (higher = more potent) read?
Answer: -0.333

Question: How did the sensor-assay potency score (higher = more potent) turn out when ATAAATTCCTTTATGATCGTCT was run?
Answer: 0.823

Question: TCCCAGATCTATCTGCACCGTG was tested. Which sensor-assay potency score (higher = more potent) did it give?
Answer: -0.88

Question: For TAAATAGTAAGCAGCAGAGGGG, which sensor-assay potency score (higher = more potent) is on record?
Answer: -1.17

Question: With TTCGTGAGCAGCACCTCAGAGG as the sequence, how does the sensor-assay potency score (higher = more potent) read?
Answer: -0.817

Question: TAGTGATTCTTTAATAACAAAG was tested. Which sensor-assay potency score (higher = more potent) did it give?
Answer: -1.67

Question: For TGATTCTTTAATAACAAAGAAA, which sensor-assay potency score (higher = more potent) is on record?
Answer: -1.69

Question: How did the sensor-assay potency score (higher = more potent) turn out when TTATGATCGTCTCAGGAGCATT was run?
Answer: -1.97

Question: AATTCCAATAACTATGCCCAGC was tested. Which sensor-assay potency score (higher = more potent) did it give?
Answer: -1.73

Question: How did the sensor-assay potency score (higher = more potent) turn out when TTACACAGTCCCATAAGGCAGC was run?
Answer: -0.403

molecular target: SLC2A3; assay: as above; settings: shRNA

Question: Which sensor-assay potency score (higher = more potent) does the source give for TCTGCTTAGCATTCTCCTCTTC here?
Answer: 0.0393

Question: TTATCCTTTAATAACAAAGAAA was tested. Which sensor-assay potency score (higher = more potent) did it give?
Answer: -1.62

Question: For TAGCTACTTTACACAGTCCCAT, which sensor-assay potency score (higher = more potent) is on record?
Answer: -0.496

Question: With TTATGATCTTCTCAGGAGCATT as the sequence, how does the sensor-assay potency score (higher = more potent) read?
Answer: -1.71

Question: Which sensor-assay potency score (higher = more potent) does the source give for TTCTTTTCTGTTAATGAGCAAA here?
Answer: -1.47

Question: How did the sensor-assay potency score (higher = more potent) turn out when TTTGAAGAAGGTAAAAGCCAAG was run?
Answer: -1.07

Question: With TTGTAGGATAGCAGGAAGGATG as the sequence, how does the sensor-assay potency score (higher = more potent) read?
Answer: -1.65

Question: How did the sensor-assay potency score (higher = more potent) turn out when TAGGATAGCAGGAAGGATGGTA was run?
Answer: 0.643

Question: With TTGACGAAGAGTCCGACGGAAA as the sequence, how does the sensor-assay potency score (higher = more potent) read?
Answer: -1.44

Question: With TTAGCTACTTTACACAGTCCCA as the sequence, how does the sensor-assay potency score (higher = more potent) read?
Answer: -1.12

Question: With TTCCAGATCTATCTGCACCGTG as the sequence, how does the sensor-assay potency score (higher = more potent) read?
Answer: 0.283

Question: TTACACAGTCCCATAAAGCAGC was tested. Which sensor-assay potency score (higher = more potent) did it give?
Answer: -0.688

molecular target: SLC2A7; assay: as above; settings: shRNA

Question: How did the sensor-assay potency score (higher = more potent) turn out when TGACTTGAAGACCTTGTGCGGC was run?
Answer: -0.691

Question: Which sensor-assay potency score (higher = more potent) does the source give for TCTGCCGCAGCTATCAACCAGC here?
Answer: -0.668

Question: With TAGTAGTTGATCGCATTGATGC as the sequence, how does the sensor-assay potency score (higher = more potent) read?
Answer: -1.14

Question: Which sensor-assay potency score (higher = more potent) does the source give for TTCTGAATCAGGGAGTAGCGGG here?
Answer: -1.43

Question: How did the sensor-assay potency score (higher = more potent) turn out when TTACATATTGGGAGTGAGCGGC was run?
Answer: -0.256

Question: For TTTATCTCCACAAATGTTTTGC, which sensor-assay potency score (higher = more potent) is on record?
Answer: 0.129

Question: How did the sensor-assay potency score (higher = more potent) turn out when TTGAAGACCTTGTGCGGCGTGT was run?
Answer: -0.139

Question: For TAGTTGATCGCATTGATGCCCG, which sensor-assay potency score (higher = more potent) is on record?
Answer: -0.411

Question: With TTTCGTTGTAAAATGACTTGAA as the sequence, how does the sensor-assay potency score (higher = more potent) read?
Answer: 0.429

Question: How did the sensor-assay potency score (higher = more potent) turn out when TAAATCGCAGTGAGGAGGCAGA was run?
Answer: -0.695

Question: TTCATCTCCTTTCTGAATCAGG was tested. Which sensor-assay potency score (higher = more potent) did it give?
Answer: -0.693

Question: With TTTCTCTTGGCAAAAATGCGGT as the sequence, how does the sensor-assay potency score (higher = more potent) read?
Answer: -0.876
